The record followed here is PubChem BioAssay (NCATS).

The structures appear in SMILES notation. Results filed as inconclusive are left out. Calls of active or inactive are those of the source. Unless noted, calls come from the whole dose curve; as a rule, active = well fitted curve in the direction sought with a large enough effect; inconclusive = small, poorly fitted or top-dose-only effect, or another doubt; inactive = no such curve, though single readings can be large; an effect the other way counts as inactive or inconclusive.

The nature of test [1]: qHTS Assay for Identification of Small Molecule Inducers of Hypoxia Response (AID 2120; active = well fitted curve in the direction sought with a large enough effect in the signal ratio, with a control signal flat, not every such curve was filed as active; the % refers to the signal ratio). Put shortly:
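Cell-based qHTS for reporter induction: hypoxia response element controlled beta-lactamase in ME-180 cells. Compounds incubated 17 h at 37 degrees C; activity from blue/green (460/530 nm) ratio, inducers ranked by AC50.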
(In general: In qHTS, concentration-response curves come from the screen itself.)

Test [2] in a line: Cytometric Cell-Based qHTS for Inhibitors of the mTORC1 Signaling Pathway in MEF (Tsc2-/-, p53-/-) Cells (AID 2660).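 Note: Tsc2 and p53 null MEFs carrying empty vector with compound for 24 h; percent of cells above a phospho-rpS6 to PI ratio cutoff in each well.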 Put shortly:
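Immunofluorescence qHTS of rpS6 Ser235/236 phosphorylation: MEFs (Tsc2-/-, p53-/-) treated 24 h, 37 C, in DMEM + 10% FBS. Alexa-488 signal normalized to PI count, referenced to rapamycin (7.5 nM) and DMSO; PI cell number recorded for viability.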

Test [3] can be described thus: High Content Imaging Cell-Based qHTS for Inhibitors of the mTORC1 Signaling Pathway in MEF (Tsc2-/-, p53-/-) Cells (AID 2666).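 Note: percent of cells scored positive for phospho-rpS6 Ser235/236 immunostaining by imaging.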 The note with it: at 38.3 µM (top of the series). The gist of the method: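 Inhibition of rpS6 phosphorylation is measured by immunofluorescence imaging in empty-vector Tsc2-/-, p53-/- mouse embryonic fibroblasts after 24 hrs compound exposure at 37 degree Celsius. Results are reported as % positive cells per well.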

A short description of test [4]: High Content Imaging Cell-Based qHTS for Inhibitors of the mTORC1 Signaling Pathway in MEF Cells (AID 2667).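 Note: Tsc2-/- p53-/- MEFs stably re-expressing wild-type Tsc2 exposed 24 h.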 The gist of the method:
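Fixed-cell imaging of phospho-S6 (Ser235/236, Alexa-488) after 24 hrs of compound treatment at 37 degree Celsius. Signal was normalized to Hoechst, and thresholds from the highest and lowest wells split cells into % active versus % non-active.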

Test [5] is described as follows: Cytometry Cell-Based qHTS for Inhibitors of the mTORC1 Signaling Pathway in MEF cells (AID 2668).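 Note: Tsc2-/- p53-/- mouse embryonic fibroblasts stably re-expressing wild-type Tsc2; percent cells positive for phospho-rpS6 Ser235/236 relative to propidium iodide stain.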 Put shortly: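 MEFs (Tsc2-/-, p53-/- stably expressing WT Tsc2) treated 24 h at 37 degree Celsius, fixed, stained with Alexa-488 anti-phospho-rpS6 Ser235/236 and propidium iodide; Acumen laser scanning. Reported as % positive cells, phospho-S6 normalized to PI.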
Test [6] addresses Ubiquitin carboxyl-terminal hydrolase 2 (Homo sapiens) (UniProt O75604). Briefly: qHTS Validation Assay for Inhibitors of Ubiquitin-specific Protease USP2a Using CHOP2 as the Reporter (AID 463106). The gist of the method:
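Inhibition is expressed relative to NEM as the full-inhibition control, with concentration-response curves classed by fit quality, magnitude and activity. Enzyme (USP2 core, 10nM) meets 25nM Ub-CHOP2 after compound preincubation; readings are taken at 60min.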

Test [7] concerns the target Ferritin light chain (Equus caballus) (UniProt P02791). In words: qHTS Validation Assay for Identification of Novel General Anesthetics (AID 2323). Put shortly: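 Horse-spleen apoferritin (10 uM) in PBS with 50% saturated 1-aminoanthracene; compounds pin-transferred, 10 min at room temperature. Fluorescence read at 380/535 nm, normalized to free 1-AMA and 1-AMA/apoferritin values; four-parameter Hill fit.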

Test [8] has as its target ATP-dependent DNA helicase Q1 (Homo sapiens) (UniProt P46063). Briefly: qHTS Validation Assay for Inhibitors of RecQ-Like Dna Helicase 1 (RECQ1) (AID 2353). Put shortly: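 RECQ1T1 50 nM; forked duplex (20 bp + 30-nt ss tails) 200 nM, ATP 2 mM final; pH 8.0, 2 mM MgCl2, 2.5 ug/ml poly(dI-dC); 15 min compound preincubation; discontinuous kinetic read over 2 h at RT.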
Test [9] addresses RecQ-like DNA helicase BLM (Homo sapiens) (UniProt P54132). In words: qHTS Validation Assay for Inhibitors of Bloom's syndrome helicase (BLM) (AID 2364). Put shortly: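 BLM 50 nM in 25 mM Tris-HCl pH 8.0, 5 mM NaCl, 2 mM MgCl2, 1 mM DTT, 0.01% Tween-20, 2.5 ug/ml poly(dI-dC); 15 min cpd preinc, RT. Start: 200 nM forked DNA + 2 mM ATP (final). TAMRA read, 2 reads 2 h apart.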
A short description of test [10]: Validation screen for small molecules that induce DNA re-replication in MCF 10A normal breast cells (AID 463097). Note: nearly all actives have a fitted effect of over 60% in size. The gist of the method:
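MCF 10A cells exposed to compound 48 hr at 37 C, 5% CO2, then Hoechst-stained 40 min. Laser-scanning imaging of nuclear DNA content (405 nm ex, 500-530 nm em); re-replication scored as rise in nuclei with elevated fluorescence intensity.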

Sequence of Ubiquitin carboxyl-terminal hydrolase 2 (Homo sapiens) (O75604 whole entry, looked up): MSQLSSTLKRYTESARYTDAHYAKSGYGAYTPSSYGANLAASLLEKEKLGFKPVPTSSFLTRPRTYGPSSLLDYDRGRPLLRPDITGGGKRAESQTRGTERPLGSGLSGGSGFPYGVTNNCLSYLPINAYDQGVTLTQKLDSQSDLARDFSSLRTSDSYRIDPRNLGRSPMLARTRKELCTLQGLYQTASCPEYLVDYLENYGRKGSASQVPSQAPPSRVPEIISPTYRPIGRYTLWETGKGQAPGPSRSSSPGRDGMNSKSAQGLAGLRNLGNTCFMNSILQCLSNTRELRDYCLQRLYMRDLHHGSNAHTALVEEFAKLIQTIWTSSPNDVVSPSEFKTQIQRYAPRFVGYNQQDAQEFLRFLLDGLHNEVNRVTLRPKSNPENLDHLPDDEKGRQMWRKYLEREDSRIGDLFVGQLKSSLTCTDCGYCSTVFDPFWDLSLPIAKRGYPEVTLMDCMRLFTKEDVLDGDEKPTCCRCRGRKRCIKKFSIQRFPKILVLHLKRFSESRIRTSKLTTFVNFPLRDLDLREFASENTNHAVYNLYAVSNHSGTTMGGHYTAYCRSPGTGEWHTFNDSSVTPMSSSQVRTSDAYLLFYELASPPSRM
Sequence of Ferritin light chain (Equus caballus) (P02791 2-175 limits assumed): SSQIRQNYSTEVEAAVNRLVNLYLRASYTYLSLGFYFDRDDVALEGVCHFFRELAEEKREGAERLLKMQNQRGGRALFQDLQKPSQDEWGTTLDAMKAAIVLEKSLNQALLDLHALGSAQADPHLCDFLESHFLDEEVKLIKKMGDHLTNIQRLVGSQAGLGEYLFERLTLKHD
Sequence of RecQ-like DNA helicase BLM (Homo sapiens) (P54132 whole entry, looked up): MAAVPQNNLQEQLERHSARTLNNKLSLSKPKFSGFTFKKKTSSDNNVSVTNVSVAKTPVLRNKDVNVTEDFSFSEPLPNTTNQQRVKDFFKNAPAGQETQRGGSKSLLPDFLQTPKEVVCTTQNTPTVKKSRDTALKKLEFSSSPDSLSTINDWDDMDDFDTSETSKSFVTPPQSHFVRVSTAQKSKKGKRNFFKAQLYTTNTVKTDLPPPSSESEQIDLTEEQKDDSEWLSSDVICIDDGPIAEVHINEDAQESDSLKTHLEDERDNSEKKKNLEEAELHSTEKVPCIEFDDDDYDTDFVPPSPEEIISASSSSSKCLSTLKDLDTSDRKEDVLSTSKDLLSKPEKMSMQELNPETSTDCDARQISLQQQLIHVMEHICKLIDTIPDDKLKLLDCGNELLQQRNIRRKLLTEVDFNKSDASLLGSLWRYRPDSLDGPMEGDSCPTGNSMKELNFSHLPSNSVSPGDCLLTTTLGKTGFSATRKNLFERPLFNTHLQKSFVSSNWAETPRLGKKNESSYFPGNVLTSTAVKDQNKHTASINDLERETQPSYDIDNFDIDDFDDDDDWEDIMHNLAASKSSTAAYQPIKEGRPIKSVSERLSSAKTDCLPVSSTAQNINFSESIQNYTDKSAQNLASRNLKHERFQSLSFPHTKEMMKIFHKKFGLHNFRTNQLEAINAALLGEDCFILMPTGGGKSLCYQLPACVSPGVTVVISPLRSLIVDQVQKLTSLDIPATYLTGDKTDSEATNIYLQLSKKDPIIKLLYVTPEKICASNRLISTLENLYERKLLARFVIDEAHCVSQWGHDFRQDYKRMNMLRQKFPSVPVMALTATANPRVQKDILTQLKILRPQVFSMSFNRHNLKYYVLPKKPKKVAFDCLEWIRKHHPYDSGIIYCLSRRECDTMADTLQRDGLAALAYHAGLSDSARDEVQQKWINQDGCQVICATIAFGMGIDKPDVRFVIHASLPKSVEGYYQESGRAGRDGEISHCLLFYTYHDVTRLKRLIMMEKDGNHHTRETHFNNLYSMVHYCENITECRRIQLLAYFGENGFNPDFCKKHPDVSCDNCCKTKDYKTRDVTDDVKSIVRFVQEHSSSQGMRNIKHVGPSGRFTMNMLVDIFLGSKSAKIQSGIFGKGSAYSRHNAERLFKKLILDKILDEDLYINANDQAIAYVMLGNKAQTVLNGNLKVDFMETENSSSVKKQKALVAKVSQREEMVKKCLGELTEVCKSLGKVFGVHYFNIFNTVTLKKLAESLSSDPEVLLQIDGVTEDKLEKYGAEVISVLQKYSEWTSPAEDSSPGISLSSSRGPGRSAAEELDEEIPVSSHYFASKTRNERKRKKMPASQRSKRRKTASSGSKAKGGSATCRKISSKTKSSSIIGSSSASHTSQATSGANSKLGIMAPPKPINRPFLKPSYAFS
Sequence of ATP-dependent DNA helicase Q1 (Homo sapiens) (P46063 whole entry, looked up): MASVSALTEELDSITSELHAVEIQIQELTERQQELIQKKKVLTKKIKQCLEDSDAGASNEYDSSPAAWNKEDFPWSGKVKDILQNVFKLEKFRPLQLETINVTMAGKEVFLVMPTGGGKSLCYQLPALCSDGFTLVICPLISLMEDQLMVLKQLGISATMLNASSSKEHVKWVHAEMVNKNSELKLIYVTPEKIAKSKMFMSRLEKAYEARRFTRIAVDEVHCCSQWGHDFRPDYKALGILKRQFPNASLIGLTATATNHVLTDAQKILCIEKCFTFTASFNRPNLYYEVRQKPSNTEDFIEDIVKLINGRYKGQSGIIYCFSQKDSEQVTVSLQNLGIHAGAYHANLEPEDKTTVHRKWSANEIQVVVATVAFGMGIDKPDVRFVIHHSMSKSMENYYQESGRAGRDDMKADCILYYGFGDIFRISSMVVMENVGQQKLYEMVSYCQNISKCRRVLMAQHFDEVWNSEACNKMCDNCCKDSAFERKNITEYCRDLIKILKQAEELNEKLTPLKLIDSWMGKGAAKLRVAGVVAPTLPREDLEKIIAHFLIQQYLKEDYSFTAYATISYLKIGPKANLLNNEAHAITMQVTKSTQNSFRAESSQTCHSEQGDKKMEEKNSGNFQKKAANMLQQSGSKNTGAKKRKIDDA

For the compound `NC(=O)c1ccccc1O`, the result in test [1] was inactive.
`CCOC(=O)[C@H](CCc1ccccc1)N[C@@H](C)C(=O)N1[C@H](C(=O)O)C[C@H]2CCCC[C@@H]21`: the compound was called inactive in test [2], in test [3], in test [4], in [5] and in [6].
Consider `CN=C(N)NCCC[C@H](N)C(=O)O`, for which the compound was classed as inactive in test [2], in [3], in test [4], in [5] and in [6].
For `OC[C@H]1O[C@@H]2O[C@H]3[C@H](O)[C@@H](O)[C@@H](O[C@H]4[C@H](O)[C@@H](O)[C@@H](O[C@H]5[C@H](O)[C@@H](O)[C@@H](O[C@H]6[C@H](O)[C@@H](O)[C@@H](O[C@H]7[C@H](O)[C@@H](O)[C@@H](O[C@H]8[C@H](O)[C@@H](O)[C@@H](O[C@H]1[C@H](O)[C@H]2O)O[C@@H]8CO)O[C@@H]7CO)O[C@@H]6CO)O[C@@H]5CO)O[C@@H]4CO)O[C@@H]3CO`, the compound was classed as inactive in test [1].
Same read-out and setting: under `CCCCC(CC)COC(=O)c1ccc(N(C)C)cc1` (stereo not drawn) stands “inactive”.
As for `NC(N)=NCc1cccc(I)c1`, the outcome in [7], in test [8], in test [9], in test [2], in [3] and in [4] was inactive. Besides, the result in test [5], in test [10] and in test [6] was inactive.
Regarding `COc1ccc(C(=O)c2ccccc2)c(O)c1`, in [1], the compound was called inactive.
Still for that read-out and setting: next, `COc1ccc(C(Cl)=C(c2ccc(OC)cc2)c2ccc(OC)cc2)cc1`: “inactive”; `NCCNc1cccc2ccccc12`: “inactive”; `COc1cc([C@H]2Oc3cc([C@H]4Oc5cc(O)cc(O)c5C(=O)[C@@H]4O)ccc3O[C@@H]2CO)ccc1O`: “inactive”.
As for `CC(C)(C)NC[C@H](O)COc1nsnc1N1CCOCC1`, the call in test [2], in test [3], in [4], in [5] and in [6] was inactive.
For `O=C(O)c1ccc(S(=O)(=O)N(Cl)Cl)cc1`, the result in [1] was inactive.
The same measure, in the same setting: under `CCOc1ccc(NC(C)=O)cc1` stands “inactive”; under `CCOc1ccccc1C(N)=O`, “inactive”; under `C/C=C/c1ccc(O)c(OC)c1`, “inactive”.
Take `CC(=O)OCC1=C(C(=O)O)N2C(=O)[C@@H](NC(=O)CSc3ccncc3)[C@H]2SC1`: the outcome in test [7], in [9] and in test [10] was inactive.
